Screening data as filed in PubChem.
HIF activator: HIF pathway transcriptional activation | U2OS HRE-luciferase reporter, luminescence; normalized: DMSO 0%, desferrioxamine 100% | activation, % at 7.5 µM (by protocol) | 300,000 tested, 0.32% active | AID 1910;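 active = mean activation of at least 10% of the iron chelator positive control signal, with at least half of replicates also reaching 10%; inconclusive = mean and replicate majority disagree about reaching 10%; inactive = mean and most replicates under 10%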
TNF necrop inh: inhibitors of TNF-alpha induced necroptosis in Jurkat FADD-/- cells. 220,000 tested, 0.068% active. activation (protection from cell death), % at 10 µM. AID 463075. Jurkat FADD-/- TNF necroptosis rescue, ATP luminescence, 24 h; 0 = TNF only, 100 = no-TNF cells;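 active = activation, meaning protection from cell death, of at least 50% relative to plate controls; inactive = activation below 50%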;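 note: necroptosis triggered by 40 ng/mL TNF-alpha added together with compound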
zVAD death inh: L929 zVAD cell death inhibition | AID 1377 | L929 zVAD necroptosis rescue, ATP luminescence, 24 h; with zVAD 60 µM | viability rescue, % at 10 µM | 220,000 tested, 0.38% active;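 active = activation, scaled between plate controls, above about 75%, limit read from the data; inactive = activation under that limit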;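 note: 0% = zVAD with DMSO and 100% = DMSO alone without zVAD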
Calb FLC: C. albicans growth modulation with fluconazole; C. albicans CaCi-2 (fluconazole-resistant clinical isolate) + fluconazole, Alamar Blue growth, 48 h; growth inhibition, % (no concentration beside the values); 300,000 tested, 0.57% active;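 active = growth inhibition above about 58% in most replicates, limit read from the data, passing the limit was not always enough; inconclusive = exactly half the replicates above a set limit; inactive = most replicates below a set limit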;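 note: all wells also contain fluconazole at 8 µg/ml as a sub-toxic cotreatment; 0% = median of DMSO wells and 100% = median of geldanamycin control wells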
zVAD death conf: confirmed blocker of zVAD induced death in L929 cells. AID 463117. 760 tested, 16% active. shares compounds with zVAD death inh. activation (protection from necroptosis), % at 10 µM. L929 zVAD-induced necroptosis rescue, ATP luminescence, 24 h;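 active = mean protection from necroptosis of at least 50% over duplicate tests; inactive = mean protection below 50%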;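 note: 0% = cells with zVAD alone and 100% = vehicle cells without zVAD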
Starred values were filed as active, the others as inactive; ? = inconclusive; . = not tested or not shown. Hits are enriched below; roughly 1.1% of the tested compounds scored in any of these assays.

SMILES	HIF activator	TNF necrop inh	zVAD death inh	Calb FLC	zVAD death conf
CCCCNC(=O)c1cc(-c2ccc(OC)cc2)on1	5	-3	-1	39	.
Cn1c(-c2ccccn2)[n+](C)c2ccccc21	0	0	3	1	.
C/C(=N\NC(=O)c1cccc(N/N=C(\C)c2ccco2)c1)c1ccco1	1	-1	3	-16	.
Cc1ccc(S(=O)(=O)Nc2cccc3ncccc23)s1	2	-5	75*	-6	47
O=C(Nc1nnc(-c2ccc3c(c2)CCCC3)o1)c1ccc(Cl)cc1Cl	0	0	-1	85*	.
CCOC(=O)c1c(C)[nH]c(C(=O)OCC(=O)c2ccccc2)c1C	2	.	.	1	.
O=[N+]([O-])c1cccc(NC(=S)Nc2nc(-c3ccccc3Cl)cs2)c1	1	.	.	-1	.
O=C1CCC(C(=O)Nc2cc(C(F)(F)F)ccc2-n2cncn2)=NN1	0	.	.	-1	.
CC(=O)c1ccc(N2C(=NC(=O)COc3ccccc3)SC3CS(=O)(=O)CC32)cc1 (centres undefined)	473*	.	.	-14	.
CC(=O)Nc1ccc2c(c1)ncn2-c1ccccc1	1	1	68	-17	.
CCCN(CCC)CCCNC(=O)c1cc2c(=O)n(C)c3ccccc3c2n1C	0	3	79*	6	36
C/C(=N\NC(=O)c1ccc(NS(=O)(=O)c2cccs2)cc1)c1ccc(C(C)(C)C)cc1	0	7	82*	8	6
O=C(Nc1nnc(-c2ccc3c(c2)CCCC3)o1)c1c(F)cccc1F	-2	3	1	?	.
Cc1ccc(C)c(SCC(=O)OC/C(O)=C(\C#N)c2nc3ccccc3[nH]2)c1	-1	-2	78*	-6	29
Cc1ccc(N2C(=O)Nc3ccccc3S2(=O)=O)cc1Cl	-1	.	.	8	.
COc1ccc(OCc2cc(C(=O)N3CCCC(O)C3)no2)c2ccccc12 (centres undefined)	3	.	.	11	.
COc1cccc(/C=N/NC(=O)CNC(=O)c2ccc3c(c2)OCCO3)c1O	1	-6	9	-57	.
Cc1ccc(S(=O)(=O)Nc2nc3ccccc3s2)cc1	1	1	0	41	.
CCCCN(CCCC)CCNC(=O)c1cn(CC)c2ccc(S(=O)(=O)N3CCCC3)cc2c1=O	0	.	.	1	.
COc1ccc(-c2c[n+]3c(n2-c2ccc(C)cc2)CCCCC3)cc1	0	-13	-1	-8	.
CC(=O)Nc1nc2ccc(Br)cc2s1	0	-4	80*	1	35
O=C(Nc1nccs1)c1ccc(CSc2nnnn2-c2ccccc2)cc1	0	14	87*	51	89*
COc1ccc(Cc2nnc(SCC(=O)NC3CCCCC3)n2C)cc1	70*	0	0	-6	.
CCOc1ccc(Nc2nc(NCC3CCCO3)c3ccccc3n2)cc1 (centres undefined)	0	-4	3	99*	.
O=C(COc1cccc(C(F)(F)F)c1)Nc1ccc(S(=O)(=O)N2CCCCC2)cc1	0	.	.	-4	.
SMILES	HIF activator	TNF necrop inh	zVAD death inh	Calb FLC	zVAD death conf
C(=N\Nc1ncnc2sc3c(c12)CCC3)/c1ccncc1	0	17	79*	15	43
Cc1ccc(NC(=O)Nc2cccnc2)cc1NC(=O)Nc1cccnc1	0	-11	77*	.	6
CCn1c(=NC(=O)c2ccc(S(=O)(=O)N3CCOCC3)cc2)sc2cccc(OC)c21	-3	-10	77*	9	8
Cc1ccc(S(=O)(=O)CC(CN2CCCCC2)N2CCCCC2)cc1 (centres undefined)	0	10	81*	-25	22
c1cc2c(cc1-c1[nH]ncc1CN1C[C@H]3CC[C@H]1C3)OCO2	0	0	1	-11	.
CN1CCN(CCNC(=O)c2cc3c(=O)n(C)c4ccccc4c3n2C)CC1	0	4	78*	-3	28
CCOC(=O)N1CCC(=NNC(=O)c2cc3ccccc3cc2O)CC1	0	-2	1	44	.
Cn1c(N)c(C(=O)N/N=C/c2ccccc2)sc1=S	1	5	75*	-4	76*
CC1(C)Cc2c(cnn2-c2ccccc2)C(NC(=O)c2ccc[n+]([O-])c2)C1 (centres undefined)	-1	.	.	2	.
COc1cc(/C=N/NC(=O)c2ccc3ccccc3c2)ccc1Oc1ccc([N+](=O)[O-])cn1	0	6	76*	17	4
COC(=O)c1ccc(C(=O)N=c2sccn2C)cc1	1	.	.	-4	.
C/C(=N\NC(=O)c1cc(-c2cccnc2)nc2ccccc12)c1ccc(O)cc1O	36*	-6	12	?	.
O=C(O)c1ccc(N2C(=O)CSC2=S)cc1	?	.	.	4	.
O=C(NNC(=O)c1ccccc1Br)c1cccc(Cl)c1	2	-1	0	-1	.
COc1ccccc1-n1c(C)cc(SC)c(C(C)=O)c1=S	0	-1	0	86*	.
O=c1cc(N2CCN(c3cccc(Cl)c3)CC2)[nH]c(=O)n1C1CCCCC1	-1	32	81*	2	44
N#C/C(N=Nc1ccccc1O)=N\Nc1ccccc1O	1	.	.	0	.
Cc1ccc(Nc2cc(-c3ccccc3)nc3ncnn23)cc1	-1	-13	-1	-2	.
COc1ccccc1C1CCN(Cc2c(C)[nH]c3ccccc23)CC1	-1	-2	76*	7	28
S=C(NCCc1ccc(Cl)cc1)NC1CC1	1	0	92*	6	6
COc1ccc(OCc2n(CC(=O)OC3CC(C)CCC3C(C)C)c3ccccc3[n+]2C)cc1 (centres undefined)	0	-22	33	-1	.
O=C(Nc1ncc2c(n1)-c1ccccc1CC2)C1CC1	1	-4	76*	-18	2
Cc1ccc(OCCN2CCN(C(=O)CCC(=O)Nc3nnc(CC(C)C)s3)CC2)cc1	1	-12	1	15	.
Nc1c(C(=O)NCC2CCCO2)c2nc3ccccc3nc2n1-c1ccccc1 (centres undefined)	-1	-9	86*	4	33
N#CC(C#N)=C1C(=O)N(CCN2CCOCC2)c2ccccc21	0	-8	86*	6	1
SMILES	HIF activator	TNF necrop inh	zVAD death inh	Calb FLC	zVAD death conf
CC(=O)c1ccc2noc(-c3ccccc3)c2c1	1	1	76*	6	2
Cc1[nH]nc2c1C(c1c[nH]c3ccccc13)C(C#N)=C(N)O2 (centres undefined)	0	-5	77*	2	37
Cc1cc(O)c(C(C)C)cc1N=Cc1cc([N+](=O)[O-])ccc1O	0	-3	1	20	.
CN(C(=O)COC(=O)Cn1c(C(F)(F)F)nc2ccccc21)c1c(N)n(Cc2ccccc2)c(=O)[nH]c1=O	0	.	.	-9	.
COc1ccc(-c2cc(=O)c3c(O)c(OC)c(O)cc3o2)cc1	2	-4	1	1	.
CCCCN(CC)CCNC(=O)c1cc2c(=O)n(C)c3ccccc3c2n1C	0	4	75	9	.
COc1cc(NC(=O)CCCNC(=O)Cn2cnc3sc4c(c3c2=O)CCCC4)cc(OC)c1OC	-24	.	.	-4	.
COc1cccc(CN2C(=O)[C@@H]3Cc4c([nH]c5ccccc45)C(C)(C)N3C2=O)c1	-1	.	.	13	.
O=C(Nc1ccc2c(c1)OCO2)Nc1ccc(Br)cn1	2	8	79*	-4	1
